Rows were chosen to be rich in hits. Some 4.6% of all compounds tested hit in one or more screens of this group.
D1 agonist: agonists of human D1 dopamine receptor | P21728 | HEK293 T-REx D1 cells, calcium flux, agonist mode | activation, % at 2 µM | 360,000 tested, 1% active | AID 504660; further: 0% is about no effect
Target sequence (P21728 whole entry, looked up): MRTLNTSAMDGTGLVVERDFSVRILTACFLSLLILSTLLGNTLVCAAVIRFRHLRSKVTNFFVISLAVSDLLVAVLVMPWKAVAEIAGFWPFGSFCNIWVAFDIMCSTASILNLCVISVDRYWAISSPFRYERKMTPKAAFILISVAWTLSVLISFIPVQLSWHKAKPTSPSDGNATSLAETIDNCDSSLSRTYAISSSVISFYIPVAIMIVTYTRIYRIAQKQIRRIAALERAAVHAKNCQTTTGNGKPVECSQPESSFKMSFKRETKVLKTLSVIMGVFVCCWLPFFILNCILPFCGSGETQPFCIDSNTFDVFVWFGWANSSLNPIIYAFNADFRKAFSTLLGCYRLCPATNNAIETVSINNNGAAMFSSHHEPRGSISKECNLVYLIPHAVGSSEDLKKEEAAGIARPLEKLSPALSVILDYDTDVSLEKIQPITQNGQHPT
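Agonism was scored from calcium flux recorded over 180 s (1 read/s) after pintool compound addition, following a 10-cycle baseline. Cells were inducible force-coupled HEK293 TREx D1, plated overnight at 30 C and loaded with no-wash calcium dye.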
TRHR agonist: activates the human TRH receptor | 360,000 tested, 0.18% active | activation, % at 2 µM | TRHR cells, calcium flux fluo-8, FDSS agonist mode; further: 0% is about no effect
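TRHR-expressing cells, plated overnight in medium with 10% serum, were loaded with fluo-8 calcium dye at room temperature. After a 10 s baseline, library compound was pin-added and calcium release was recorded kinetically (ex 480/em 530) as agonist response.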
TRHR enhancer: allosteric enhancers of human TRH receptor. P34981. TRHR cells, fluo-8 calcium fluorescence, EC20 TRH enhancement. enhancement, % at 2 µM. 360,000 tested, 0.66% active. AID 493056; in the data active means enhancement above about 30%; further: 0% is about no effect
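TRHR-expressing cells loaded with fluo-8 calcium dye were read kinetically (ex 480/em 530) during compound addition, then stimulated with an EC20 of TRH (10 nM final). Enhancement of the Gq-mediated intracellular calcium response was scored.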
D1 antagonist: antagonists of human D1 dopamine receptor; P21728; HEK293 TREx D1 cells, calcium flux, dopamine EC80; active compounds read low; activity change, negative = inhibition, % at 10 µM; 360,000 tested, 3.2% active; AID 504652; in the data active means activity change below about -30%; further: on the % scale 0 is the no-effect control and ±100 the full control effect
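HEK293 T-REx cells expressing inducible, force-coupled D1 receptor; no-wash Ca dye, 30–90 min RT. Cmpd → 180 s read at 1 Hz → EC80 DA → 180 s read.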
D1 potentiator: potentiators of human D1 dopamine receptor. 360,000 tested, 0.036% active. potentiation, % at 10 µM. P21728. HEK293 TREx D1 cells, calcium flux, dopamine EC20 potentiation; in the data active means potentiation above about 30%; further: 0% is about no effect
* marks the source's active call; other numbers are inactive results; . = not tested or not shown. Unless noted, no stated cut-off is given here; in the data, active means activation above about 30%; inactive means the rest.

SMILES	D1 agonist	TRHR agonist	TRHR enhancer	D1 antagonist	D1 potentiator
CCN(CC)c1ccc2cc(C(=O)Nc3cccnc3N3CCOCC3)c(=O)oc2c1	9	4	9	-4	5
CCCNC(=O)c1cnn2c(C(F)F)cc(-c3ccccc3)nc12	2	0	30*	-6	-4
Cc1cnc(NC(=O)CSc2ncc(-c3ccccc3)n2Cc2ccco2)s1	79*	5	1	-32*	-9
Cc1ccc(NC(=S)N(CCCN2CCOCC2)Cc2ccco2)cc1C	-1	1	-1	8	0
CCC(C)NC(=O)c1ccc2c(c1)nc1n2CCCCC1 (stereo not given)	1	1	1	2	1
O=C(N/N=C/c1sc2ccccc2c1O)c1cccc2ccccc12	31*	6	5	1	0
COC(=O)CSC1=C(C#N)C(c2cccc(OC)c2)CC(=O)N1 (stereo not given)	4	0	2	-42*	.
CC(C)CC(=O)NC(NC(=S)Nc1sc2c(c1C#N)CCCC2)C(Cl)(Cl)Cl (stereo not given)	13	0	-6	-32*	-7
COc1ccc(NC(=O)N(C2CCCCC2)C(C)c2ccco2)c(OC)c1 (stereo not given)	1	0	-19	-78*	-18
Cc1nn(CC(=O)NCCc2ccc(Cl)cc2)c(=O)c2cc3cc(F)ccc3n12	-1	0	-2	10	-5
CCSc1ncc(Cl)c(C(=O)Nc2ccc(S(=O)(=O)N3CCC(C)CC3)cc2)n1	2	1	-5	-3	1
CC(C)NC(=O)CC(c1ccccc1)c1cc(Br)ccc1O (stereo not given)	44*	-1	8	5	2
CCOC(=O)C1CCCN(C(=O)c2cc3cc(Br)ccc3oc2=O)C1 (stereo not given)	1	-2	31*	-26	2
COc1ccc(-c2noc(CC(=O)N(C)c3cccc(C)c3)n2)cc1	2	0	-6	-5	-4
COc1cccc(N2CCN(S(=O)(=O)c3ccc4c(c3)NC(=O)CS4)CC2)c1	3	0	-4	-32*	-2
O=C(OCCN1C(=O)c2ccccc2C1=O)c1cc(S(=O)(=O)N2CCOCC2)ccc1F	0	0	0	-24	-6
N#Cc1nc(Nc2cccc(F)c2)nc(NC2CCCC2)n1	14	0	0	-34*	-6
O=C(OCn1nnc2ccccc2c1=O)c1ccc(Br)o1	3	-1	33*	4	-1
O=C(Nc1c(Cl)cccc1Cl)c1cc(-c2ccc3c(c2)OCO3)on1	7	2	-4	-17	-1
CCCCOc1ccc(/C(O)=C2/C(=O)C(=O)N(CCCOC)C2c2ccncc2)cc1C (stereo not given)	1	0	-2	-38*	-4
CC(=O)Nc1ccccc1-c1nc2ccccc2n(C(C)C(=O)c2ccc(C)c(C)c2)c1=O (stereo not given)	51*	-1	-5	-3	-1
CCCOc1ccc(/C=C2\SC(N)=NC2=O)cc1OC	0	0	-20	-42*	-14
Cc1ccc2c(c1)c1c(c(=O)n(-c3ccccc3C)c(=O)n1CC(=O)c1ccc(Cl)cc1)n2C	4	0	2	-32*	-2
CCCn1c(=O)c2sccc2n2c(CCCC(=O)Nc3ccccc3OCC)nnc12	1	0	-1	-1	1
COc1ccc(S(=O)(=O)Oc2ccc3c(c2)O/C(=C\c2cccnc2)C3=O)cc1	2	0	-2	-24	-4
SMILES	D1 agonist	TRHR agonist	TRHR enhancer	D1 antagonist	D1 potentiator
Cc1cc(C)cc(OCc2cc(=O)n3c4c(sc3n2)CCCC4)c1	0	-1	-1	-12	2
Cc1cc(C(=O)N2CCCC(C(=O)c3cccc4ccccc34)C2)nc(C)n1 (stereo not given)	0	-6	1	-61*	-7
CC(C)(C)OC(=O)n1c2ccsc2c2cnn(Cc3ccccc3F)c(=O)c21	0	-3	-2	10	5
Clc1cccc(-n2ncc3c(NCCCn4ccnc4)ncnc32)c1	4	0	-6	-40*	-3
NC(=O)CSc1ncc2c(n1)-c1ccccc1N(Cc1ccc(Cl)cc1)S2(=O)=O	7	0	-2	-10	-2
Nc1cc(C(Cl)=C(Cl)Cl)c(S(N)(=O)=O)cc1S(N)(=O)=O	0	-1	-8	-33*	-7
N#Cc1ccc(Oc2c(Cl)cncc2Cl)cc1	4	0	37*	7	-3
